# Inconclusive results are not listed. A call without a number means that no potency is given here. Active and inactive are the calls of the source. Unless noted, the call rests on the fitted dose curve; in most records, active means well fitted curve in the direction sought with a large enough effect; inconclusive means small, poorly fitted or top-dose-only effect, or another doubt; inactive means no such curve, though single readings can be large; an effect the other way counts as inactive or inconclusive.
# How the values were obtained:
# [1] = KB-8-5-11 P-gp reporter qHTS against the NCATS DSHEA and TCM libraries (AID 1919977)
# How it was run: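 P-gp-overexpressing KB-8-5-11 cells were screened in colchicine-free medium at 500 cells/well, as a titration series. Cells were exposed for 72 h at 37C. Viability was read by CellTiter-Glo luminescence after 30 min at room temperature.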
# [2] = Dual reporter qHTS for agonist of Pregnane X Receptor (hPXR) against the NCATS DSHEA and TCM libraries: Fluorescence readout (AID 1920058)
# How it was run: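 HepG2 hPXR-Luc, 2000 cells/well, 5 h attach; cpds ~24 h, 37 °C/5% CO2; CellTiter-Fluor 1 h; fluor. Ex/Em 405/540 nm = viability.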
# [3] = molecular target: Nuclear receptor subfamily 1 group I member 2 (Homo sapiens) (UniProt O75469); assay: Dual reporter qHTS for agonist of Pregnane X Receptor (hPXR) against the NCATS DSHEA and TCM libraries: Luminescence readout (AID 1920059)
# How it was run: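 hPXR-LucHepG2 cells in phenol red-free DMEM with 5% charcoal-stripped FBS, 2000 cells/well, attached 5 h, then exposed 24 h at 37C to compounds; rifampicin as positive agonist control (2.8 nM–92 uM). Luciferase luminescence read.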
# [4] = Confirmatory qHTS for activators (rescue) of SARS-CoV-2 Cytopathic Effect (CPE) (AID 1508606; calls by dose curve; further: potency means the concentration at half of the fitted maximal effect; nearly all actives have a fitted effect of over 70% in size)
# [5] = Cell Proliferation Assay against the TMD8 Cell Line (AID 651645); settings: TMD8 DLBCL cell line proliferation/viability; at 46.1 µM (top of the series);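 further: cells exposed to compound for 48 h before reading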
# How it was run: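 TMD8 cells, 500/well in RPMI with 5% FBS, dosed immediately and grown 48 h at 37 C, 5% CO2. CellTiter-Glo luminescence normalised to DMSO 100% and 9.2 uM bortezomib (final) 0%.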
# [6] = Cell Proliferation Assay against the HBL1 Cell Line (AID 651646); settings: HBL1 DLBCL cells; at 46.1 µM (top of the series);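 further: cells exposed to compound for 48 h before reading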
# How it was run: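 500 log-phase HBL1 cells per well in phenol red-free RPMI with 5% FBS were treated with compounds for 48 h at 37 °C, 5% CO2. Viability was read by CellTiter-Glo luminescence, normalized to DMSO (100%) and 9.2 uM bortezomib final (0%).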
# [7] = Cell Proliferation Assay against the TMD8 Cell Line (Caspase readout at 8 hrs) (AID 651713); settings: TMD8 lymphoma cells, caspase activation luminescence; further: potency means the concentration at half of the fitted maximal effect
# How it was run: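 Seed log-phase TMD8 cells, add compound by pin tool, incubate 8 h at 37C under 5% CO2, equilibrate to room temperature, add Caspase-Glo, wait 15 min, read luminescence; percent activity uses DMSO and 9.2 uM bortezomib controls.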
# [8] = molecular target: Tyrosine-protein kinase Yes (Homo sapiens) (UniProt P07947); assay: qHTS for small molecule inhibitors of Yes1 kinase: Primary Screen (AID 686947); further: nearly all actives have a fitted effect of over 60% in size
# How it was run: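 Yes1 (4 nM) preincubated 20 min with compound, then 60 min room-temperature reaction with 0.1 mM ATP and 0.3 mg/mL poly(E4Y) in pH 7.5 Tris, 10 mM MgCl2. ADP measured by ADP-Glo luminescence, normalised to enzyme/no-enzyme controls.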
# [9] = qHTS for small molecule inhibitors of Yes1 kinase: Counter Assay (AID 686950);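 further: no kinase present so only ADP-Glo detection of a fixed ADP amount is tested; luminescence from ADP-Glo reporting ADP in a fixed ATP and ADP mixture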
# How it was run: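 Enzyme-free ADP-Glo interference check: compounds were preincubated 20 min in buffer, then an ATP/ADP mix (0.08 mM ATP, 0.02 mM ADP final) was added for 60 min at room temperature before two-step ADP-Glo luminescence detection.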
# [10] = qHTS Assay for Identifying Gametocytocidal Compounds (AID 743244); further: potency means the concentration at half of the fitted maximal effect; settings: P. falciparum 3D7 stage III-V gametocytes, alamarBlue, 72 h
# How it was run: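 P. falciparum 3D7 stage III–V gametocytes (20,000 cells/well) were exposed to compounds for 72 h at 37 °C, 5% CO2. AlamarBlue was then added for 24 h; decreased resorufin fluorescence (Ex 525/Em 598 nm) indicated loss of viability.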
# [11] = molecular target: Calcium and integrin-binding protein 1 (Homo sapiens) (UniProt Q99828); assay: Confirmatory qHTS for Identification of Calcium Integrin Binding Protein 1 (CIB1) Competitor (AID 1508617); settings: CIB1 binding competition assay, biochemical qHTS; further: potency means the concentration at half of the fitted maximal effect; nearly all actives have a fitted effect of over 65% in size
# How it was run: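 FP competition: CIB1-GST (1 uM final) in 5 mM HEPES pH 7.4, 125 mM NaCl, 5 mM CaCl2, 0.01% Tween20 preincubated 15 min RT with compounds (up to 114 uM), then FITC-alphaIIb peptide (100 nM), 15 min RT; Ex 480/Em 540.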
# [12] = molecular target: Lysosomal acid glucosylceramidase (Homo sapiens) (UniProt P04062); assay: Glucocerebrosidase-p2 (AID 348; in the data active means potency below about 10 µM; further: potency means the concentration at half of the fitted maximal effect); settings: purified GBA, blue fluorogenic substrate, 40 min
# How it was run: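 Compounds titrated from 0.6 nM upwards against 0.2 nM enzyme in pH 5.9 citric acid/KH2PO4, taurocholate, tween-20; blue fluorogenic substrate 80 uM, 40 min room temperature, stopped and read Ex 365/Em 440 for AC50.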
# [13] = qHTS Assay for Identification of Small Molecule Agonists for Hypoxia Response Element Signaling Pathway (AID 914; active means well fitted activation curve with a large enough effect in the signal ratio, with a control signal flat, not every such curve was filed as active; the % refers to the signal ratio); settings: ME-180 HRE-bla reporter, beta-lactamase ratio, CoCl2, 17 h; activation: stronger effect = higher value
# How it was run: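 HRE-bla ME-180 cells, overnight plating in Opti-MEM with 0.5% dialyzed FBS; cpd titration + EC50 CoCl2, 17 h, 37 degrees Celsius; CCF4 2.5 h RT; 460/530 nm ratio; AC50.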
# [14] = molecular target: Pyruvate kinase PKM (Homo sapiens) (UniProt P14618); assay: qHTS Assay for Inhibitors of Human Muscle Pyruvate Kinase (AID 958); settings: purified human PKM enzyme activity
# How it was run: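 Luminescence from a luciferase ATP-detection/stop reagent reported PKM2 activity. Reactions contained 0.1 nM purified human enzyme, 0.5 mM PEP, 0.1 mM ADP and 7 mM MgCl2 at pH 7.2, run 1 h at RT.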
# [15] = molecular target: Pyruvate kinase (Leishmania mexicana) (UniProt Q27686); assay: qHTS Validation Assay for Activators of Leishmania Mexicana Pyruvate Kinase (AID 959)
# How it was run: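 Luminescent ATP detection (PKLight) after a 1 h room-temperature reaction of 0.2 nM LmPYK E451W mutant with 0.5 mM PEP and 0.1 mM ADP at pH 7.2. Activity is normalized to DMSO-only control wells.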
# [16] = qHTS Assay for Identification of Small Molecule Antagonists for NFkB Signaling Pathway (AID 895; active means well fitted inhibition curve with a large enough effect in the signal ratio, with a control signal flat, not every such curve was filed as active; the % refers to the signal ratio)
# How it was run: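 NFkB-bla ME-180 cervical carcinoma cells with beta-lactamase reporter under NFkB response element; compounds added, then TNF alpha at 10 pM final (EC50), 5 h at 37 C. LiveBLAzer substrate 2 h, room temperature; emission 460/530 nm at 405 nm excitation.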
# CP203 = assay: qHTS profiling for inhibitors of Plasmodium falciparum proliferation (AID 504749); further: nearly all actives have a fitted effect of over 60% in size; settings: P. falciparum in erythrocytes, SYBR Green DNA, 72 h; series mostly up to 28.7 µM
# How it was run: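 Parasite proliferation within erythrocytes, 72 h exposure. Endpoint: SYBR Green I fluorescence after overnight lysis at room temperature. Controls: 0.29 uM artemisinin, DMSO.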
# [17] = molecular target: D(1A) dopamine receptor (Homo sapiens) (UniProt P21728); assay: HTS Assay for Allosteric Agonists of the Human D1 Dopamine Receptor: Primary Screen for Potentiators (AID 488982)
# How it was run: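 Tetracycline-induced HEK293 T-REx cells force-coupled to calcium signalling were incubated overnight at 30 C and dye-loaded at room temperature. Calcium flux over 180 s after compound addition flagged agonists; a further 180 s read after EC20 dopamine flagged potentiators.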
# [18] = Cytotoxicity counterscreen for NFkB agonists and antagonists (AID 624476);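 further: cells exposed to compound for 48 hours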
# [19] = qHTS Assay for Identification of Small Molecule Agonists for NFkB Signaling Pathway. (AID 624478)
# How it was run: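 ME-180 cervical carcinoma, stable NFkB-RE beta-lactamase reporter; 1000 cells/well, overnight attachment; cpd + TNF alpha 10 pM final, 5 h 37 C; LiveBLAzer 2 h RT; FRET 460/530 nm, ex 405 nm.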
# Chain of Lysosomal acid glucosylceramidase (Homo sapiens) (P04062 whole entry, looked up): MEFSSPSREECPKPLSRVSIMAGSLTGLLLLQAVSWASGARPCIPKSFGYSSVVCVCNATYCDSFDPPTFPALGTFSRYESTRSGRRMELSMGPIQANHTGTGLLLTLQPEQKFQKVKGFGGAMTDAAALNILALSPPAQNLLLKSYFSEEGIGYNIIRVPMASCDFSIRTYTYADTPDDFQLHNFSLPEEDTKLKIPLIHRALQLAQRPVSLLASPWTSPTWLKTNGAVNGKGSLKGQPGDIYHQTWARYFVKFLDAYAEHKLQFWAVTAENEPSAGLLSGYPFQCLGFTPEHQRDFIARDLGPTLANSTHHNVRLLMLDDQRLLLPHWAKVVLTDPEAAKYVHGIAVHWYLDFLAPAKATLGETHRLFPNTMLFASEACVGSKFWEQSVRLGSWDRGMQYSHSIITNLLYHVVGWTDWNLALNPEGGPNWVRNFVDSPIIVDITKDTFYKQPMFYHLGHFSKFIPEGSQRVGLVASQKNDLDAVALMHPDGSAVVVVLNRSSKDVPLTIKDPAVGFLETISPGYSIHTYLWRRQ
# Chain of Nuclear receptor subfamily 1 group I member 2 (Homo sapiens) (O75469 whole entry, looked up): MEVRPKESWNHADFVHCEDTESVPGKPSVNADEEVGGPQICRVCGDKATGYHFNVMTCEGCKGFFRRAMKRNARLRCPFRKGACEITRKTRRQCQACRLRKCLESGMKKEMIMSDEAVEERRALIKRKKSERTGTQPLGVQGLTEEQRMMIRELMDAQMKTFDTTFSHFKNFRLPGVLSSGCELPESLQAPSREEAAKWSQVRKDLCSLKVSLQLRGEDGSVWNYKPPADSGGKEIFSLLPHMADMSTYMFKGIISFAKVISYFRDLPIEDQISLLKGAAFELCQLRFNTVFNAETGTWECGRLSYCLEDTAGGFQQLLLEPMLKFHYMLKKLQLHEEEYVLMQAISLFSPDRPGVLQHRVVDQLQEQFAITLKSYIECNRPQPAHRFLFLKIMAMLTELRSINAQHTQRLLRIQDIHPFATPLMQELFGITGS
# Chain of Pyruvate kinase (Leishmania mexicana) (Q27686 2-499 E452W): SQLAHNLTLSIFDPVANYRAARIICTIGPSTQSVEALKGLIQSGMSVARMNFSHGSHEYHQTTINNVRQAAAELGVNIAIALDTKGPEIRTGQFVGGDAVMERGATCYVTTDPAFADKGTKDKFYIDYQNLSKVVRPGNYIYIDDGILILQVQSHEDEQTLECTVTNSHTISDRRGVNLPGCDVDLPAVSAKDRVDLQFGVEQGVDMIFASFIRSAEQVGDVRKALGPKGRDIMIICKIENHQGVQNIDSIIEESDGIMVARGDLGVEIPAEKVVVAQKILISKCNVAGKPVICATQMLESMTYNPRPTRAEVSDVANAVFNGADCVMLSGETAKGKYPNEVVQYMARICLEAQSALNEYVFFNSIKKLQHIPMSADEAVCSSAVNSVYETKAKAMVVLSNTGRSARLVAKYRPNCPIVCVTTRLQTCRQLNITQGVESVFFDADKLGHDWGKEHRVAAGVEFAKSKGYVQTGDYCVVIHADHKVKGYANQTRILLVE
# Chain of D(1A) dopamine receptor (Homo sapiens) (P21728 whole entry, looked up): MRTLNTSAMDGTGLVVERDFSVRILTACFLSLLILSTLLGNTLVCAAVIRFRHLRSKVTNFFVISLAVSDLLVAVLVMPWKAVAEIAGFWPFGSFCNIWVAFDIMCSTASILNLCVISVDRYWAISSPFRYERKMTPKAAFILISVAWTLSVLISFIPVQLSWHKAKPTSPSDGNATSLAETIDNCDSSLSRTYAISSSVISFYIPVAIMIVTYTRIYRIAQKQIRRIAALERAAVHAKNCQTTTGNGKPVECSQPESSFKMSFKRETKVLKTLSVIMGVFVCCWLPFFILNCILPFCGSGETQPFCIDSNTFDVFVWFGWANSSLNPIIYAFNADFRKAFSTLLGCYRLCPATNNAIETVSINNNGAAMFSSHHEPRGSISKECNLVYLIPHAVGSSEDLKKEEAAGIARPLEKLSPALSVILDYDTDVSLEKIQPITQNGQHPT
# Chain of Calcium and integrin-binding protein 1 (Homo sapiens) (Q99828 whole entry, looked up): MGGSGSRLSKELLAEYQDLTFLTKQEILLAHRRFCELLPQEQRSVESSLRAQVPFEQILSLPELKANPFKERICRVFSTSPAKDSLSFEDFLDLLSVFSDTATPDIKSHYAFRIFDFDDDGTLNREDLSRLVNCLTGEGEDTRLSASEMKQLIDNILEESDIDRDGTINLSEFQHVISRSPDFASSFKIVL
# Chain of Tyrosine-protein kinase Yes (Homo sapiens) (P07947 whole entry, looked up): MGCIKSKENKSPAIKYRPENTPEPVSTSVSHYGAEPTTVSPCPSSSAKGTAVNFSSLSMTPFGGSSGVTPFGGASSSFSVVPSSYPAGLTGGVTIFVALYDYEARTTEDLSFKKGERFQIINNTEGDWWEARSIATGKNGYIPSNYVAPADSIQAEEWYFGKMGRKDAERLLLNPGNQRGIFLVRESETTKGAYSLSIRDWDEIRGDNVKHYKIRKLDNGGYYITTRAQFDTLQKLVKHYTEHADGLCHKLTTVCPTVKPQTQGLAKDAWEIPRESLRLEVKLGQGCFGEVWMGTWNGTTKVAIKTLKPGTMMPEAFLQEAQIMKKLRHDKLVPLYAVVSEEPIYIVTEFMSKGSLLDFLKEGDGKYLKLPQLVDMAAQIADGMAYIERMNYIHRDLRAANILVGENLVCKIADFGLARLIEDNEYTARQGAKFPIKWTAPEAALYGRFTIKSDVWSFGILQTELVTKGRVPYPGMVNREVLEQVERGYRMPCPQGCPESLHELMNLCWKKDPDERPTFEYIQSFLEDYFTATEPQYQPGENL
# Chain of Pyruvate kinase PKM (Homo sapiens) (P14618 whole entry, looked up): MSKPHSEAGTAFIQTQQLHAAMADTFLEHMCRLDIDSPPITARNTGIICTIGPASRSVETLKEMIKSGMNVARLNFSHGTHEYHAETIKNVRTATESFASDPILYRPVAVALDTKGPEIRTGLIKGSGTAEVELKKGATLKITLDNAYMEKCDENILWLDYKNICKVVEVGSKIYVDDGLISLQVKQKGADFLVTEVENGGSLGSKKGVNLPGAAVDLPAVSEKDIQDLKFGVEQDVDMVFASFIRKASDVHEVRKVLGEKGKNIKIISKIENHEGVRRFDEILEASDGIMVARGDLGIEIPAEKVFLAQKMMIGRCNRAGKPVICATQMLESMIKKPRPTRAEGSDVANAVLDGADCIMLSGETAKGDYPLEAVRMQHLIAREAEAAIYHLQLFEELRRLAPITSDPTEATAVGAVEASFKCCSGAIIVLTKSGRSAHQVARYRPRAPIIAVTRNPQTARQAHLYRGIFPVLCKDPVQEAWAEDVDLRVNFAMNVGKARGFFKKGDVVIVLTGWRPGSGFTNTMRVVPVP
smiles,measurement,setting,value
N#CC(O[C@@H]1O[C@H](CO[C@@H]2O[C@H](CO)[C@@H](O)[C@H](O)[C@H]2O)[C@@H](O)[C@H](O)[C@H]1O)c1ccccc1 (stereo not given in full),Potency,[1],inactive
same,outcome,[2],inactive
same,Potency,[3],inactive
CCCCCCC(C)(C)c1cc(O)c2c(c1)OC(C)(C)C1CC=C(CO)C[C@H]21 (stereo not given in full),Potency,[4],10 µM (active)
COC(=O)[C@]12CCC(C)(C)C[C@H]1[C@H]1C(=O)C=C3[C@@]4(C)C=C(C#N)C(=O)C(C)(C)[C@@H]4CC[C@@]3(C)[C@]1(C)CC2,viability (% of control),[5],0.135%
same,"viability, percent of control",[6],1.52%
same,Potency,[7],0.662 µM (active)
same,outcome,[8],inactive
same,outcome,[9],inactive
same,Potency,[10],5.01 µM (active)
same,Potency,[11],10 µM (active)
CC(C)(O)/C=C\C(=O)[C@](C)(O)[C@H]1[C@H](O)C[C@]2(C)[C@@H]3CC=C4[C@@H](C=C(O)C(=O)C4(C)C)[C@]3(C)C(=O)C[C@@]12C,Potency,[12],> 11.4 µM (inactive)
NNCc1cccc(O)c1,activation,[13],15.1% (inactive)
same,Potency,[14],15.8 µM (active)
same,outcome,[15],inactive
CCCN(CCC)C(=O)Cc1c(-c2ccc(Cl)cc2)nc2c(Cl)cc(Cl)cn12,Potency,[16],inactive
CC(C)(O)C1C2OC(=O)C1[C@]1(O)C[C@H]3O[C@]34C(=O)O[C@H]2[C@]14C (stereo not given in full) (tested in a mixture with another compound),Potency,CP203,inactive
CC12CCC3C(CCC4=C(O)C(=O)CCC43C)C1CCC2=O (stereo not given),outcome,[17],inactive
same,outcome,[18],inactive
same,outcome,[19],inactive
